HT1080-NT tox: kills 2HG-producing HT-1080-NT fibrosarcoma cells. HT-1080-NT fibrosarcoma viability, CellTiter-Glo ATP luminescence, 48 h. Potency, µM (titrated, usually from 46.1 µM), for inactives: top-dose activity, negative = less viability, hits mostly cytotoxic. hit rate 1.6% among 360,000;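 note: NT is the 2HG producing partner of a matched IDH1 knockdown line; 0% = DMSO-treated cells and -100% = media-only wells without cells; nearly all actives have a fitted effect of over 55% in size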
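Fibrosarcoma NT cells, 750 per well in 5% FBS RPMI, were exposed to compound for 48 hours. Viability: CellTiter-Glo luminescence.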
KB-3-1 cytotox: kills parental KB-3-1 adenocarcinoma cells; hit rate 1.4% among 400,000; Potency, µM (series often up to 46.1 µM), usual class: cytotoxic; KB-3-1 viability, CellTiter-Glo ATP luminescence, 72 h; note: nearly all actives have a fitted effect of over 60% in size
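Here the drug-naive KB-3-1 line serves as comparator for MDR sub-line selectivity; cells received compound titrations, 72 h at 37 °C, then CellTiter-Glo readout.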
KB-V1 MDR tox: kills drug-selected multidrug resistant KB-V1 cells; Potency, µM (top dose mostly 46.1 µM), actives largely listed as cytotoxic; AID 1347076; hit rate 3.4% among 400,000; KB-V1 MDR cells viability, CellTiter-Glo, 72 h; note: nearly all actives have a fitted effect of over 60% in size
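KB-V1 cells (P-gp-expressing MDR subline of KB-3-1) in phenol-red-free DMEM with 10% FBS were exposed to library compounds over a concentration series for 72 h at 37 degrees C. Viability read by CellTiter-Glo luminescence; concentration-effect curves fitted after normalization.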
HT1080 IDH1KD tx: kills HT-1080 cells with IDH1 knockdown. HT-1080 IDH1 knockdown viability, ATP luminescence, 48 h. Potency, µM (series often up to 46.1 µM), for the others: at the highest dose activity, negative = toxicity, usual class: cytotoxic. hit rate 2% among 360,000;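 note: 0% = DMSO wells and -100% = cell-free medium wells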
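Using the IDH1-knockdown HT-1080 line run in the same batch and compound series as the NT line, viability after 48 h at 37 °C was determined by CellTiter-Glo luminescence and expressed as % activity.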
TDP1 cell CPT: DT40-hTDP1 cell growth loss with CPT | chicken DT40 Tdp1-/-;hTDP1 cells + 20 nM CPT, ATP luminescence, 48 h | Potency, µM (highest dose often 46.2 µM), inactives show at the top dose activity change, negative = growth inhibition, most hits filed as inhibitors | hit rate 12% among 420,000 | AID 686979; note: nearly all actives have a fitted effect of over 55% in size
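Chicken DT40 Tdp1-/- cells stably complemented with human TDP1 were seeded at 400 cells/well in medium containing 20 nM camptothecin, exposed to pin-transferred compounds, and grown at 37 °C for at least 48 hr. Viability was read as ATP luminescence.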
TDP1 cell noCPT: qHTS for Inhibitors of human tyrosyl-DNA phosphodiesterase 1 (TDP1): qHTS in cells in absence of CPT; DT40 Tdp1-/- hTDP1 cells, no CPT, ATP luminescence, 48 h; Potency, µM (top dose mostly 46.2 µM), inactives show at the highest dose activity change, negative = growth inhibition, most hits filed as inhibitors; hit rate 15% among 420,000; AID 686978, 2013; note: nearly all actives have a fitted effect of over 55% in size
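Growth of hTDP1-complemented DT40 Tdp1-knockout cells is measured by ATP luminescence after at least 48 hr compound exposure at 37 °C, with DMSO substituting for the 20 nM CPT used in the parallel screen.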
* hit, by the source's call; i = inactive; ? = inconclusive; · = no result shown. A selection: hits, their analogues and other compounds. The true share with any hit is near 19%. Calls come from the whole dose curve; as a rule, active = well fitted curve in the direction sought with a large enough effect; inconclusive = small, poorly fitted or top-dose-only effect, or another doubt; inactive = no such curve, though single readings can be large; an effect the other way counts as inactive or inconclusive. Unless noted, % is set by controls: 0 for no effect and ±100 for the full control effect; potency is the fitted concentration of half-maximal effect.

SMILES	HT1080-NT tox	KB-3-1 cytotox	KB-V1 MDR tox	HT1080 IDH1KD tx	TDP1 cell CPT	TDP1 cell noCPT
COCCCNC(=O)Cn1c(=O)n(-c2ccccc2)c(=O)c2c1c1cc(OC)ccc1n2C	·	i	i	·	-5.3%	-15.3%
COc1ccccc1NC(=O)C1=C(C)Nc2nc(SCc3ccccc3F)nn2C1c1ccncc1 (stereo not drawn)	·	i	i	·	-6.3%	-23.9%
COc1cccc2sc(N3CCN(C(=O)c4ccc([N+](=O)[O-])o4)CC3)nc12	-25.0%	?	?	-1.6%	20.6µM*	18.4µM*
CC1CCCN(S(=O)(=O)c2ccc(C(=O)Nc3nnc(C4CC4)o3)cc2)C1 (stereo not drawn)	-21.6%	?	i	?	18.4µM*	?
COc1ccc(/C=C(\NC(=O)c2ccc(C)cc2)C(=O)NCCCn2ccnc2)cc1	13.2%	i	i	7.1%	3.3%	-1.0%
CCCCc1nn2c(=O)cc(COC(=O)CNC(=O)COc3ccc(C)cc3)nc2s1	·	i	?	·	3.3%	7.4%
NC(=S)NN=C1Cc2cccc3cccc1c23	2.7%	1.3µM*	1.3µM*	14.9%	-1.9%	-19.5%
CC(C)[C@H](NC(=O)c1ccccc1F)C(=O)OCC(=O)NC(=O)NC1CCCCC1	0.7%	i	i	-10.0%	?	-5.7%
CCc1ccc(OCCCC(=O)NCc2ccccc2)cc1	?	?	?	?	29.1µM*	20.6µM*
COc1ccc(OC)c2cc3ccccc3cc12	-2.4%	i	i	?	0.731µM*	0.92µM*
CC1CC(OC(=O)C(O)c2ccccc2)CC(C)(C)C1 (stereo not drawn)	·	·	·	·	?	7.5µM*
CCN(CC)c1ccc(NC(=O)CN2CCN(S(=O)(=O)c3ccc(C(C)C)cc3)CC2)cc1	·	i	i	·	?	?
Cc1cccc(NC(=S)N2CCN(c3ccccc3)CC2)c1	12.3%	i	i	8.2%	3.3%	-11.9%
O=C(CN1C(=O)NC2(CCCc3ccccc32)C1=O)Nc1cccc(S(=O)(=O)N2CCCCC2)c1 (stereo not drawn)	-13.9%	i	?	-14.7%	?	16.4µM*
O=C(c1cn(-c2ccccc2)nc1-c1ccncc1)n1nnc2ccccc21	-2.9%	i	i	-2.4%	16.4µM*	-29.3%
COc1cc(C(=O)Oc2cccc(Nc3ncnc4ccccc34)c2)cc(OC)c1OC	?	i	?	-9.5%	23.1µM*	16.4µM*
CC(C)Oc1ccc(CSC(=N)N)cc1	?	i	i	-6.2%	-26.6%	-28.1%
COCC(COS(N)(=O)=O)Cc1ccccc1 (stereo not drawn)	2.9%	?	i	1.2%	3.6%	-8.9%
OC1c2c(F)cccc2N=C2CCCCN21 (stereo not drawn)	12.1%	i	i	7.2%	8.2µM*	?
Cc1cc(C)c(NC(=O)CSc2nc3ccccc3c3nc(-c4ccccc4)nn23)c(C)c1	·	i	i	·	-0.7%	-1.4%
CC1=C(C(=O)NCc2ccc(Cl)cc2)C2(CCCCCC2)OC1=O	·	i	i	·	?	-28.8%
COc1ccccc1OCCOc1ccc(C(=O)c2ccccc2)cc1	1.9%	i	?	1.0%	18.4µM*	?
Cc1ccc(C)c2sc(NC(=O)c3ccc(N4CCCCC4)c([N+](=O)[O-])c3)nc12	10.5%	i	i	5.6%	?	23.1µM*
CCn1c(-c2cccnc2)n[nH]c1=S	-0.3%	i	i	-0.4%	-1.3%	-6.8%
Cc1ccc2c(c1)cc(C(=O)NCc1ccccc1)n2C	-13.1%	?	i	?	19.6%	-10.1%
SMILES	HT1080-NT tox	KB-3-1 cytotox	KB-V1 MDR tox	HT1080 IDH1KD tx	TDP1 cell CPT	TDP1 cell noCPT
O=[N+]([O-])c1ccc(Oc2cccc(Br)c2)c2ccncc12	20.6µM*	?	?	?	?	?
CCc1ccc2oc(C(=O)NCc3ccc(S(N)(=O)=O)cc3)c(C)c2c1	-2.3%	?	i	-27.9%	-18.1%	-17.8%
COc1ccccc1CNC(=O)C1CC(c2cccc([N+](=O)[O-])c2)=NO1 (stereo not drawn)	-19.6%	?	?	?	16.4µM*	23.1µM*
C=CCOC(=O)C1=C[C@@H](c2ccc(Br)cc2)[C@H](CCCO)[C@@H](OCC)O1	-1.8%	i	i	-5.0%	?	?
FC(F)C(F)(F)c1cc(-c2ccc(Cl)cc2)n[nH]1	?	i	?	?	18.4µM*	18.4µM*
O=[N+]([O-])c1cc(S(=O)(=O)Nc2cccc(Cl)c2)ccc1N/N=C/c1ccc(N2CCOCC2)cc1	0.0%	?	i	6.7%	?	10.3µM*
C/C(=N\NC(=O)c1ccn(C)n1)c1ccc(NC(=O)C2CCCC2)cc1	8.1%	i	?	-0.3%	-13.6%	18.4µM*
O=C(CN1C(=O)C2C3C=CC(C3)C2C1=O)NCc1ccc2c(c1)OCO2 (stereo not drawn)	-1.7%	i	i	0.6%	-4.6%	-17.6%
CCCC(=O)N(c1ccc2oc(C)c(C(C)=O)c2c1)S(=O)(=O)c1ccc(C(=O)O)cc1	0.2%	i	i	2.3%	-11.6%	?
COc1ccc(NC(=O)c2cc(-c3cc(Cl)ccc3OC)n[nH]2)c(OC)c1	?	i	i	?	23.1µM*	?
COc1ccc([C@H]2/C=C\CN(Cc3ccc(N(C)C)cc3)[C@@H](C)C(=O)N2Cc2ccc(F)cc2)cc1	-0.6%	i	i	-2.4%	?	?
Cc1cc(C)c(NC(=O)COCc2cc(-c3cccs3)on2)c(C)c1	·	i	i	·	18.4µM*	?
C=CCn1c(C)cc(/C([O-])=C(/C(=S)Nc2ccc(OC(F)F)cc2)[n+]2ccc(N(C)C)cc2)c1C	-2.3%	i	i	-8.1%	25.9µM*	18.4µM*
CCOC(=O)c1cc(C#N)c(Oc2ccccc2OC)nc1-c1ccccc1	-17.3%	?	i	-18.0%	?	23.1µM*
COCCN1C(=O)c2oc3ccc(C)cc3c(=O)c2C12C(=O)N(C)c1ccccc12 (stereo not drawn)	·	i	i	·	6.3%	-2.0%

Bioassay records: PubChem, National Center for Advancing Translational Sciences (NCATS)
